Drawing on PubChem BioAssay (NCATS), this text covers outcome for 22 compounds.

Active and inactive are the calls of the source. The call rests on the fitted dose curve; in most records, active means well fitted activation curve with a large enough effect; inconclusive means small, poorly fitted or top-dose-only effect; inactive means flat fitted curve, though single readings scatter.

A short description of the experiment: Cellular Toxicity (caspase-3) SHSY5Y (AID 657). To be noted: SH-SY5Y caspase-3 activation, DMSO zero, 10 µM staurosporine = 100%; series mostly up to 91.7 µM. The text has this:
NIH Chemical Genomics Center [NCGC]
NIH Molecular Libraries Screening Centers Network [MLSCN]
National Institutes of Environmental Health Sciences [NIEHS]
National Toxicology Program [NTP]
We have developed a 1536-well cell-based assay for quantitative high throughput screening (qHTS) against a number of cell lines to determine in vitro caspase 3/7 activity of small molecules. This particular assay uses the SH-SY5Y cell line which is derived from human neuroblastoma.
NCGC Assay Protocol Summary:
The Caspase-Glo 3/7 assay (Promega) is a homogeneous method to measure caspase-3 and caspase-7 activities in cultured cells. The quantitation of caspase 3/7 activity is based on the cleavage of a peptide-aminoluciferin substrate. After caspase cleaves the substrate the free aminoluciferin is liberated and serves as the substrate of luciferase, which generates the light. The luminescent signal is proportional to the amount of caspase 3/7 activity present.
Using the Caspase-Glo 3/7 assay, the amount of caspase 3/7 activity was measured in the SH-SY5Y cell line with complete culture medium following compound treatment for 16 hours. The assay was performed in opaque white 1536-well plates. In the screen, staurosporine and doxorubicin were used as positive controls. Library compounds were measured for their ability to cause the activation of caspase 3/7 in the cell line, as reflected by an increase in luminescence signal, in a concentration-dependent manner. Data were normalized to the controls for basal activity (DMSO only) and 100% stimulation (10 uM staurosporine). AC50 values were determined from concentration-response data modeled with the standard Hill equation.
qHTS protocol for caspase 3/7 assay in SH-SY5Y cells
[Step] [Parameter] [Value] [Description]
1. Reagent; 5 uL; 1500 SH-SY5Y cells/well
2. Time; 5 hr; 37 °C incubation
4. Controls; 23 nL; doxorubicin 7 pM to 100 uM & staurosporine 1.4 pM to 20 uM
5. Time; 16 hr; 37 °C incubation
6. Reagent; 5 uL; Caspase-Glo 3/7 reagent
7. Time; 1 hr; Room Temperature
8. Detection; Luminescence; Viewlux plate reader
Keywords: caspase 3/7, apoptosis, SH-SY5Y cell line, luminescence, NTPHTS, NTPHTS_NCGC, NIEHS, EPA, DSSTox, MLSMR, MLSCN, NIH Roadmap, qHTS, NCGC
`NCCO`: the result was inactive.
`COc1cc(/C=C/C(=O)CC(=O)/C=C/c2ccc(O)c(OC)c2)ccc1O`: the compound was called inactive.
Consider `CN(C)c1ccc(N=NS(=O)(=O)O)cc1`, for which the result was inactive.
In the case of `CCCOC(=O)c1ccc(O)cc1`, the outcome was inactive.
For `COc1cc(CNC(=O)CCCC/C=C/C(C)C)ccc1O` the value was “inactive”; for `CC(C)NCC(O)COc1cccc2ccccc12` (configuration not stated), “inactive”.
Turning to `S=c1[nH]c2ccccc2s1`, the result was inactive.
For `CN(C)CCC(c1ccc(Cl)cc1)c1ccccn1` (configuration not stated) the value was “inactive”.
On to `c1ccc2sc(SSc3nc4ccccc4s3)nc2c1`, for which the compound was classed as inactive.
The result for `c1cnc2c(c1)ccc1cccnc12` reads “inactive”.
For `Nc1ccc(O)c(C(=O)O)c1` the value was “inactive”.
For `Nc1ccc([N+](=O)[O-])cc1O` the value was “inactive”; for `C#C[C@]1(O)CC[C@H]2[C@@H]3CCc4cc(O)ccc4[C@H]3CC[C@@]21C`, “inactive”.
As to `Nc1nc2ccc([N+](=O)[O-])cc2s1`, the call was inactive.
For `O=C(O)/C=C\C(=O)O` the value was “inactive”; for `CN1CCC[C@H]1c1cccnc1`, “inactive”; for `O=C1CN(/N=C/c2ccc([N+](=O)[O-])o2)C(=O)N1`, “inactive”.
With `O=C(O)c1cc(O)c(O)c(O)c1`, the result was inactive.
For `O=c1cc(-c2ccccc2)oc2ccccc12` the value was “inactive”; for `Nc1ccc(O)c([N+](=O)[O-])c1`, “inactive”.
As for `CCCCCCCCCCCCCCCCCC(=O)O`, the outcome was inactive.
The result for `CC1(C)S[C@@H]2[C@H](NC(=O)[C@H](N)c3ccccc3)C(=O)N2[C@H]1C(=O)O` reads “inactive”.
